Source: PubChem
Only some compounds are listed: those with a hit (about 0.74% of all), similar ones and a draw of the others.
Mtb betalactam = beta-lactam sensitization of Mtb H37Rv, H37Rv. M. tuberculosis H37Rv growth with meropenem, percent inhibition. inhibition, % at 25 µM. 330,000 tested, 0.27% active; call rule not given here;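 also: growth measured after seven days incubation then overnight dye step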
BH1578 lux ind = inducers of Vibrio cholerae quorum light production without autoinducers, primary screen, BH1578 luxS cqsA deficient, single point; V. cholerae BH1578 lux reporter, luminescence, 6 h; activation, % at 18.7 µM; 350,000 tested, 0.16% active; AID 588436, 2011; in the data active = activation mostly above about 9.7%, no sharp cut-off
FadD28 binding = inhibitors of FadD28 bisubstrate probe binding, primary screen, biochemical, fluorescence polarization, single point. Mycobacterium tuberculosis FadD28 fatty-acid-AMP ligase. inhibition, % at 12.5 µM. 360,000 tested, 0.22% active; in the data active = inhibition above about 8.5%, passing the limit was not always enough
UGM FP inh = M. tuberculosis UGM enzyme inhibitors, primary screen, biochemical, fluorescence polarization, single point; UDP-galactopyranose mutase (Mycobacterium tuberculosis (strain ATCC 25618 / H37Rv)), …; inhibition, % at 10 µM; 320,000 tested, 0.06% active; purified UGM, fluorescence polarization probe displacement; in the data active = inhibition above about 10%, passing the limit was not always enough
Target sequence (P9WIQ1 whole entry, looked up): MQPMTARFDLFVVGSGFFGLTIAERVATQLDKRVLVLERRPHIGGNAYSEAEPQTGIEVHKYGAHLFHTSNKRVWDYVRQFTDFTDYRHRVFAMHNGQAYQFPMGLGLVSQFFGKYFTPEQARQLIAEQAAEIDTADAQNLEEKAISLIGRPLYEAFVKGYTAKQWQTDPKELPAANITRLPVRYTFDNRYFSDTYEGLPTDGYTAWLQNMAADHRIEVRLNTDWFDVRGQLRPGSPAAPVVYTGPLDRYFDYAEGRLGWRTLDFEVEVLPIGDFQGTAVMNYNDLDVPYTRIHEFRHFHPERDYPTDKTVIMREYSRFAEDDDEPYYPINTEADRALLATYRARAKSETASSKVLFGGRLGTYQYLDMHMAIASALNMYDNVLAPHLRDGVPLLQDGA
Rv3671c inh = Rv3671c serine protease inhibitors, primary screen, biochemical, fluorescence polarization, M. tuberculosis H37Rv | inhibition, % at 5.96 µM | 320,000 tested, 0.048% active | AID 2606, 2010 | P9WHR9; in the data active = inhibition above about 38%;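 also: extracellular domain of Rv3671c used as enzyme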
MazF activator = activators of E. coli MazEF toxin-antitoxin RNase, primary screen, biochemical, fluorescence, uHTS; Endoribonuclease toxin MazF (Escherichia coli (strain K12)), P0AE70; 350,000 tested, 0.32% active; activation, % at 20 µM; FAM/BHQ RNA-DNA oligo cleavage fluorescence, 5 h; in the data active = activation above about 50%
Target sequence (P0AE70 whole entry, looked up): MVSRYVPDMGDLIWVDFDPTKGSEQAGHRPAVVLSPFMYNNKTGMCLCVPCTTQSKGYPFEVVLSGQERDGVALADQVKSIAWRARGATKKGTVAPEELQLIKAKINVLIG
Of the large screens only hits and unclear results are named; the others gave an inactive call.

Cc1ccc(NS(=O)(=O)c2cc([N+](=O)[O-])ccc2NNC(=S)Nc2cc(C)ccc2C)c(C)c1	none
CCOc1ccc(NC(=O)CNC(=O)c2nn(-c3ccc(OC)cc3)c(=O)c3ccccc23)cc1	MazF activator 73
COc1cc2c(cc1OC)CN(C(=O)C1CCC(=O)N(CCCN3CCOCC3)C1)CC2 (stereo not given)	none
O=C1c2ccccc2N(Cc2ccc(Cl)cc2)C2=NCCN12	MazF activator 146
Cc1ccc2nc(C(Cl)(Cl)Cl)nc(N/N=C/c3ccc([N+](=O)[O-])cc3)c2c1	MazF activator 55.2 (no result: Mtb betalactam, UGM FP inh, Rv3671c inh)
COc1ccccc1Nc1nc2cc(C)ccc2cc1C#N	none
COc1cc2c(C#N)c(N3CCCCC3)nc(N)c2c(N)n1	MazF activator 55.5
CCOC(=O)C1=C(C)NC2=C(C(=O)C(C(=O)OCC)C(c3ccco3)C2)C1c1ccccn1 (stereo not given)	MazF activator 62.5
Nc1cc(Cl)cc2c1-c1ccc(Cl)cc1C2	MazF activator 64.7 (no result: Mtb betalactam, UGM FP inh, Rv3671c inh)
CCN(CC)c1ccc2cc(S(=O)(=O)c3ccc(C)cc3)c(=O)oc2c1	UGM FP inh 30.1
CC[C@@]1(C(=O)OC)N[C@H](CN(C)C(=O)COc2ccccc2)[C@@H]2C(=O)N(Cc3ccccc3)C(=O)[C@@H]21	none (no result: UGM FP inh)
Cc1ccc(S(=O)(=O)c2cc3ccccc3oc2=O)cc1	none
O=C(CN1CCCCC1)Nc1cccc(Cl)c1	none
CCc1nnc(NS(=O)(=O)c2ccc(NC(=O)c3ccc([N+](=O)[O-])s3)cc2)s1	none (no result: Mtb betalactam, UGM FP inh, Rv3671c inh)
CCOC(=O)/C(C#N)=C1\CC2CCC1(C)C2(C)C (stereo not given)	UGM FP inh 13.1 (no result: BH1578 lux ind)
COc1cc2c(cc1OC)/C(=C/C(=O)c1ccc([N+](=O)[O-])c(C)c1)NCC2	MazF activator 74.0 (no result: Mtb betalactam, UGM FP inh, Rv3671c inh)
CCCC1(c2ccsc2)NC(=O)NC1=O (stereo not given)	none (no result: Mtb betalactam, UGM FP inh, Rv3671c inh)
CCCc1[nH]nc2c1C(c1ccc(O)c(OC)c1)C(C#N)=C(N)O2 (stereo not given)	MazF activator 53
COc1cc2c(C#N)c(N3CCOCC3)nc(N)c2c(N)n1	none
CCN(c1ccc(NC(=O)CSc2ccc3c(c2)OCCO3)cc1)C(C)C	FadD28 binding 47
Cc1ccc(S(=O)(=O)N(C)c2ccc3c(c2)C(=O)c2ccccc2-3)cc1	none (no result: Mtb betalactam, BH1578 lux ind, UGM FP inh, Rv3671c inh, MazF activator)
COc1cc(C2C(C#N)=C(N)Oc3n[nH]c(-c4cccs4)c32)cc(OC)c1O (stereo not given)	MazF activator 60
Oc1ccc(C[C@H]2CN([C@@H](Cc3ccc(O)cc3)CN3CCC[C@@H]3CN3C(=S)NC[C@@H]3Cc3ccccc3)C(=S)N2CC2CCCCCC2)cc1	none (no result: Mtb betalactam, BH1578 lux ind, UGM FP inh, Rv3671c inh, MazF activator)
CCOc1ccc(Nc2nc3c(C)cccc3cc2C#N)cc1	none
Cc1ccc(-c2nc3sc(C#N)c(N)n3c(=O)c2C#N)cc1	UGM FP inh 13.3, MazF activator 733.2
COc1ccc(N2CCN(C(=O)c3ccc4c(=O)n(Cc5ccc6c(c5)OCO6)c(=O)[nH]c4c3)CC2)cc1	none
CCCCCCN1C[C@H](n2cc(-c3ccc(F)cc3)nn2)[C@@H](O)C[C@@H]1c1ccc(C)cc1	none (no result: Mtb betalactam, UGM FP inh, Rv3671c inh)
CCOCCCNC(=O)C(NC(=O)CNC(C)=O)c1ccc(Cl)cc1 (stereo not given)	none
CC(C)(C)OC(=O)N/N=C/c1ccc(N2CCOCC2)s1	MazF activator 226.0
Nc1ccc(C(=O)N/N=C/c2ccc(N3CCOCC3)s2)cc1	none
O=c1oc2ccccc2cc1-c1nc2ccccc2o1	none
CC(OC(=O)c1cccc(-n2cnnn2)c1)C(=O)Nc1ccc(F)c(F)c1F (stereo not given)	none (no result: Mtb betalactam, UGM FP inh, Rv3671c inh)
O=C1NC[C@H](Cc2ccccc2)N(C[C@H]2CCCN2C[C@H](Cc2ccc(O)cc2)N2C[C@H](Cc3ccc(O)cc3)N(CC3CCCCCC3)C(=O)C2=O)C1=O	none (no result: Mtb betalactam, UGM FP inh, Rv3671c inh)
CCOC(=O)c1nn(-c2ccc(Cl)cc2)cc1O	none
CCOC(=O)N1C2C=CC(C2)N1C(=O)OCC	MazF activator 156.7 (no result: Mtb betalactam, UGM FP inh, Rv3671c inh)
O=c1c(Cc2ccccc2)c(O)ccn1Cc1ccc2c(c1)OCO2	none
Cc1c(Cl)cccc1NC(=S)N(Cc1cccnc1)Cc1ccccc1Cl	none
Cc1cc2cc(C=C(C#N)C#N)c(Cl)nc2cc1C	MazF activator 53.2
CCCOc1ccc(-c2csc3nc[nH]c(=O)c23)cc1	none
Cc1ccc(CNC(=O)Cn2cnc(C(=O)Nc3ccc(C)c(C)c3)n2)o1	none (no result: Mtb betalactam, UGM FP inh, Rv3671c inh)
CCOC(=O)NC(=O)/C(C#N)=C\Nc1ccc(Cl)cc1Cl	none
COc1ccccc1-c1nnn(CC#N)n1	BH1578 lux ind 20
COc1cc(NC(=O)CC(C)S(=O)(=O)c2ccc3c(c2)NC(=O)CO3)cc(OC)c1OC (stereo not given)	none
CC1CCN(c2ccc3c(c2)S(=O)(=O)c2cccc(C(=O)NCc4cccc(F)c4)c2C3=O)CC1	MazF activator 97.0
CCc1nnc(NC(=O)CN2CCN(Cc3ccccc3Cl)CC2)s1	none
N#Cc1ccccc1NC(=O)c1cc(=O)c2ccccc2o1	FadD28 binding 12
Cc1cc(OCC(=O)NC2CCN(Cc3ccccc3)CC2)c2c(C)cc(=O)oc2c1	none
COCc1nnc(NC(=O)c2ccccc2Oc2ccccc2)s1	none
NS(=O)(=O)c1cccc(NS(=O)(=O)c2ccc(/C=C/C(=O)OCC(=O)c3ccccc3)cc2)c1	FadD28 binding 10
CC1=CC(=C2C(=O)NC(=S)NC2=O)C=C(C(F)(F)F)N1Cc1ccccc1	BH1578 lux ind 266.6
Cc1ccc(-c2cccc(-c3cc(=O)oc4ccc(C(C)(C)C)cc34)c2)cc1	none (no result: Mtb betalactam, UGM FP inh, Rv3671c inh)
O=C(O)CCC(=O)Nc1ccc(C(=O)OCC(=O)c2ccc(Cl)cc2)cc1	FadD28 binding 15.0
COc1ccccc1Nc1nc2ccc(C)cc2cc1C#N	MazF activator 78 (no result: BH1578 lux ind)
CCOC(=O)C1CC2CC(C1)CN(C(=O)C1CCCCC1)C2 (stereo not given)	none
O=C(O)c1cc(O)c2c(c1)[C@H]([C@H]1c3cc(C(=O)O)cc(O)c3C(=O)c3c(O[C@@H]4O[C@H](CO)[C@@H](O)[C@H](O)[C@H]4O)cccc31)c1cccc(OC3O[C@H](CO)[C@@H](O)[C@H](O)[C@H]3O)c1C2=O (stereo not given in full)	FadD28 binding 29.2, Rv3671c inh 75.2
